# Experimental data published in PubChem BioAssay (EPA / NIEHS).
# Results filed as inconclusive are left out. The source made the active and inactive calls. How the source made its calls: active means hit-call score of the fitted dose curve at least 0.9, where 1 is the maximum; inconclusive means response in the unintended direction; inactive means score below 0.9.
# What was measured:
# [1] = molecular target: human Rho Associated Coiled-coil Containing Protein Kinase 1 (ROCK1), ROCK1 (gene 6093) (UniProt Q13464); assay: NVS_ENZ_hROCK1: NovaScreen (NVS) Enzymatic Assay for human Rho Associated Coiled-coil Containing Protein Kinase 1 (ROCK1) (AID 2283214)
# human Rho Associated Coiled-coil Containing Protein Kinase 1 (ROCK1), ROCK1 (gene 6093), sequence (Q13464 whole entry, looked up): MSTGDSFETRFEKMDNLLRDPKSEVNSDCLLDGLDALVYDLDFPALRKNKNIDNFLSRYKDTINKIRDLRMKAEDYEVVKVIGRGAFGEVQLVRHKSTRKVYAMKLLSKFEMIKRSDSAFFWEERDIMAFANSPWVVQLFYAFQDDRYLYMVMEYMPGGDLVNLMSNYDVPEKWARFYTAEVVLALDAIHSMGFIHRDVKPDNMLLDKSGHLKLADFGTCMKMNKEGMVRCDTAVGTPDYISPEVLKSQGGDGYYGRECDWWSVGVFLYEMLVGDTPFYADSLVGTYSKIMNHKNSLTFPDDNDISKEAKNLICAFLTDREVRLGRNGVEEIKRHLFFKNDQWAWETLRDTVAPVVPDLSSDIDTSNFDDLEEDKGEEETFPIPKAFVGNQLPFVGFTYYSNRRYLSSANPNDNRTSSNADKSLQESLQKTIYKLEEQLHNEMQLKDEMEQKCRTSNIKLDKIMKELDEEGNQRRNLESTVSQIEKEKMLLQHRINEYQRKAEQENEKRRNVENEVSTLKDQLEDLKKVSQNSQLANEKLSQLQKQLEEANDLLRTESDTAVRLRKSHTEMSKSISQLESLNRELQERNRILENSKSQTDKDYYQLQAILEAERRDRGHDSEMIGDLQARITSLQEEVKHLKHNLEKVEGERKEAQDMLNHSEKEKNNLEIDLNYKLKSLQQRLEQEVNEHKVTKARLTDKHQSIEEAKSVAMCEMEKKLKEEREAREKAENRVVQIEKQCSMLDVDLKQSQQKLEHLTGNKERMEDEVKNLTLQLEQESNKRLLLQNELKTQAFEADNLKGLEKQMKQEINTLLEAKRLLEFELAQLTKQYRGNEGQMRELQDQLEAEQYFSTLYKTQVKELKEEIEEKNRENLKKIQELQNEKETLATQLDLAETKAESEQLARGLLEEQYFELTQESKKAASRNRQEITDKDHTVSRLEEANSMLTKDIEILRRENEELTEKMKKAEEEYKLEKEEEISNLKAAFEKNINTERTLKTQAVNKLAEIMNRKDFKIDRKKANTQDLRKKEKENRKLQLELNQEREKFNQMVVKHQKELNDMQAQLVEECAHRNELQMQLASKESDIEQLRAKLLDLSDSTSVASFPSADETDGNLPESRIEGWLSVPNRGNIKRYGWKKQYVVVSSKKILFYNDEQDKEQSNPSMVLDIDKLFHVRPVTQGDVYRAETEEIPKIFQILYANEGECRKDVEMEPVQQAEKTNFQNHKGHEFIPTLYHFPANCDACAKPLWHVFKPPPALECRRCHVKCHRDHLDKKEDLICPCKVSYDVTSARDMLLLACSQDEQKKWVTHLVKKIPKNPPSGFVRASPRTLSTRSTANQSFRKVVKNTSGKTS
# Procedure, shortened: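 Compounds first run in duplicate at 25 uM against recombinant human ROCK1, then followed in concentration series. Kinase activity was read 1 h post-dosing by fluorescence with mobility-shift separation, as signal loss relative to DMSO.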
# [2] = molecular target: human Sirtuin 1 (SIRT1), SIRT1 (gene 23411) (UniProt Q96EB6); assay: NVS_ENZ_hSIRT1: NovaScreen (NVS) Enzymatic Assay for human Sirtuin 1 (SIRT1) (AID 2283219)
# human Sirtuin 1 (SIRT1), SIRT1 (gene 23411), sequence (Q96EB6 whole entry, looked up): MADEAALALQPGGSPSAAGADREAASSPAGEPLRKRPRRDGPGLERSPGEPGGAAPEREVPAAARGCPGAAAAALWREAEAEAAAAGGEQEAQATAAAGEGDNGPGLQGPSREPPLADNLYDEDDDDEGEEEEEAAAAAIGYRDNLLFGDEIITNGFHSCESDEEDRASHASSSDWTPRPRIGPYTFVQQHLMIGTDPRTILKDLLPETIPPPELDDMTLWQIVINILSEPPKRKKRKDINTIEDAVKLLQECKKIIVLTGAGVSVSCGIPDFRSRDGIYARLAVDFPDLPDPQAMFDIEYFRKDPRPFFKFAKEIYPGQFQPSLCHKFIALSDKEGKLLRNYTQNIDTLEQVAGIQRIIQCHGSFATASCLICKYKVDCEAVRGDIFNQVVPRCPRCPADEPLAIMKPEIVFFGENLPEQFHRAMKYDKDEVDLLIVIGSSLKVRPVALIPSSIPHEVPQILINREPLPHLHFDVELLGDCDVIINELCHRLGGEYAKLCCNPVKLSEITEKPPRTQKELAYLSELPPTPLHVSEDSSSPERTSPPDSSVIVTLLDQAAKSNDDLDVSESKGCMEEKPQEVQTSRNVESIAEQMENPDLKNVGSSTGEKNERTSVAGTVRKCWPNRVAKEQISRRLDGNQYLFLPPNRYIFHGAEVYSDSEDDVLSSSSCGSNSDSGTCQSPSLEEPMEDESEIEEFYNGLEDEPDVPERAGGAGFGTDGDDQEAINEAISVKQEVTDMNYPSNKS
# Procedure, shortened: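 Cell-free recombinant SIRT1 with a fluorescent substrate; substrate and product separated by electrophoretic mobility shift and read by fluorescence intensity, 1 h after dosing. Primary screen at 25 uM in duplicate; hits re-run in concentration-response up to 50 uM, relative to DMSO.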
# [3] = molecular target: human Protein Tyrosine Phosphatase Receptor Type C (PTPRC), PTPRC (gene 5788) (UniProt P08575); assay: NVS_ENZ_hPTPRC: NovaScreen (NVS) Enzymatic Assay for human Protein Tyrosine Phosphatase Receptor Type C (PTPRC) (AID 2283212)
# human Protein Tyrosine Phosphatase Receptor Type C (PTPRC), PTPRC (gene 5788), sequence (P08575 whole entry, looked up): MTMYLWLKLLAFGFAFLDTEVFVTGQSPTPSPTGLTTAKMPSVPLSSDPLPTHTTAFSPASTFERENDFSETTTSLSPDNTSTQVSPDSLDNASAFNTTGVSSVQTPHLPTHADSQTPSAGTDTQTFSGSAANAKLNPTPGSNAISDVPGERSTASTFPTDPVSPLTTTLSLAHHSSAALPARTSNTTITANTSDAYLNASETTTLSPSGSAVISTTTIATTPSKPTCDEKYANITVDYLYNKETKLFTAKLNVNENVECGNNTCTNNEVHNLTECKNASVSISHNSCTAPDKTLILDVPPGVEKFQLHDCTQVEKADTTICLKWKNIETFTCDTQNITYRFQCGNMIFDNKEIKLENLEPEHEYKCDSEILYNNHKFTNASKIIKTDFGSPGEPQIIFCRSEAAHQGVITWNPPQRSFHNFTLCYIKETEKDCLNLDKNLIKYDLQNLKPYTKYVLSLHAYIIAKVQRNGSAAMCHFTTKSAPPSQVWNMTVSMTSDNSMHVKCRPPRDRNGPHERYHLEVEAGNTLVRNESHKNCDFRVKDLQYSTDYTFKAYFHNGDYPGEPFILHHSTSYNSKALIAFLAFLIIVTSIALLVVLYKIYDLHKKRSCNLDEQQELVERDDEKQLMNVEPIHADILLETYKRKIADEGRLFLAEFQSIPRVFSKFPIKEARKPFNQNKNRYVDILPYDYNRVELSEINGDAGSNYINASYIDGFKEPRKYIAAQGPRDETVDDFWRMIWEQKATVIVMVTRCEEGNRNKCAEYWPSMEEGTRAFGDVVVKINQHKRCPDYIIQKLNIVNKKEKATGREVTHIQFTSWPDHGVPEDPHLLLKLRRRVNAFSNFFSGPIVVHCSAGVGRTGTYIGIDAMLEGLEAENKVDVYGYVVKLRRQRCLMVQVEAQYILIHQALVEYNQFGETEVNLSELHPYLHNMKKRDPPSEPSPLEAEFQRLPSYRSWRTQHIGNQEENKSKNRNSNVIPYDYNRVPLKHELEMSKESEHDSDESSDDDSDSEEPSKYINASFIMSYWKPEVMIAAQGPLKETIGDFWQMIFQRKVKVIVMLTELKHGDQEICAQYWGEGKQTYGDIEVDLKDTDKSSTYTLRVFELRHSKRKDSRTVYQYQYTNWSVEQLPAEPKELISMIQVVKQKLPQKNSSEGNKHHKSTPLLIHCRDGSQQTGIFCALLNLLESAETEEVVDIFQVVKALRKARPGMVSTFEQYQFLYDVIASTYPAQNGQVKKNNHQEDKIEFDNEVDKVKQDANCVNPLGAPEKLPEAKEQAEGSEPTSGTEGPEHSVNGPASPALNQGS
# Procedure, shortened: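 Absorbance-based phosphatase activity of human PTPRC protein extracted from yeast was measured 1 h post-dosing. Compounds first tested at 25 uM in duplicate, then those passing threshold in singleton concentration series to 50 uM.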
# [4] = molecular target: rabbit Imidazoline 2 Central (I2C), CKB (gene 100009085) (UniProt P00567); assay: NVS_ENZ_rabI2C: NovaScreen (NVS) Enzymatic Assay for rabbit Imidazoline 2 Central (I2C) (AID 2283228)
# rabbit Imidazoline 2 Central (I2C), CKB (gene 100009085), sequence (P00567 whole entry, looked up): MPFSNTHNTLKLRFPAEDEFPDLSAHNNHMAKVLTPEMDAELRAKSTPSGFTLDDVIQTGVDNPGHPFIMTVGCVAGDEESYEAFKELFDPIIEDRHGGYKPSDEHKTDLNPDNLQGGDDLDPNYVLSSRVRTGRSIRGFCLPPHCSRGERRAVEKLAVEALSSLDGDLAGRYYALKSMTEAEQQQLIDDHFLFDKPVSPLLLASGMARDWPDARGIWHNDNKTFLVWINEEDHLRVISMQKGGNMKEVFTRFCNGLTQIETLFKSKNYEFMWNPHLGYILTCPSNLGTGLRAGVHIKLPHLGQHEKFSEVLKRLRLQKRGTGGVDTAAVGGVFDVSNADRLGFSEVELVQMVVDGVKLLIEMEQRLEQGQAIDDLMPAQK
# Procedure, shortened: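 Rabbit brain membranes, cell-free; readout by filter-based scintillation counting 1.5 hours after dosing, loss of signal vs DMSO. Initial duplicate test at 25 uM, then concentration-response with 50 uM top concentration.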
# [5] = molecular target: human Raf-1 Proto-Oncogene, serine/threonine Kinase (RAF1), RAF1 (gene 5894) (UniProt P04049); assay: NVS_ENZ_hRAF1: NovaScreen (NVS) Enzymatic Assay for human Raf-1 Proto-Oncogene, serine/threonine Kinase (RAF1) (AID 2283216)
# Procedure, shortened: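 Single-point screening at 25 uM (duplicate), followed by singleton concentration-response to 50 uM maximum for chemicals exceeding threshold. Enzyme activity from fluorescent substrate-product mobility-shift separation after 1 h, relative to DMSO.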
# [6] = molecular target: human Tyrosine Protein Kinase Receptor Tie-2 (Tie2), TEK (gene 7010) (UniProt Q02763); assay: NVS_ENZ_hTie2: NovaScreen (NVS) Enzymatic Assay for human Tyrosine Protein Kinase Receptor Tie-2 (Tie2) (AID 2283225)
# human Tyrosine Protein Kinase Receptor Tie-2 (Tie2), TEK (gene 7010), sequence (Q02763 whole entry, looked up): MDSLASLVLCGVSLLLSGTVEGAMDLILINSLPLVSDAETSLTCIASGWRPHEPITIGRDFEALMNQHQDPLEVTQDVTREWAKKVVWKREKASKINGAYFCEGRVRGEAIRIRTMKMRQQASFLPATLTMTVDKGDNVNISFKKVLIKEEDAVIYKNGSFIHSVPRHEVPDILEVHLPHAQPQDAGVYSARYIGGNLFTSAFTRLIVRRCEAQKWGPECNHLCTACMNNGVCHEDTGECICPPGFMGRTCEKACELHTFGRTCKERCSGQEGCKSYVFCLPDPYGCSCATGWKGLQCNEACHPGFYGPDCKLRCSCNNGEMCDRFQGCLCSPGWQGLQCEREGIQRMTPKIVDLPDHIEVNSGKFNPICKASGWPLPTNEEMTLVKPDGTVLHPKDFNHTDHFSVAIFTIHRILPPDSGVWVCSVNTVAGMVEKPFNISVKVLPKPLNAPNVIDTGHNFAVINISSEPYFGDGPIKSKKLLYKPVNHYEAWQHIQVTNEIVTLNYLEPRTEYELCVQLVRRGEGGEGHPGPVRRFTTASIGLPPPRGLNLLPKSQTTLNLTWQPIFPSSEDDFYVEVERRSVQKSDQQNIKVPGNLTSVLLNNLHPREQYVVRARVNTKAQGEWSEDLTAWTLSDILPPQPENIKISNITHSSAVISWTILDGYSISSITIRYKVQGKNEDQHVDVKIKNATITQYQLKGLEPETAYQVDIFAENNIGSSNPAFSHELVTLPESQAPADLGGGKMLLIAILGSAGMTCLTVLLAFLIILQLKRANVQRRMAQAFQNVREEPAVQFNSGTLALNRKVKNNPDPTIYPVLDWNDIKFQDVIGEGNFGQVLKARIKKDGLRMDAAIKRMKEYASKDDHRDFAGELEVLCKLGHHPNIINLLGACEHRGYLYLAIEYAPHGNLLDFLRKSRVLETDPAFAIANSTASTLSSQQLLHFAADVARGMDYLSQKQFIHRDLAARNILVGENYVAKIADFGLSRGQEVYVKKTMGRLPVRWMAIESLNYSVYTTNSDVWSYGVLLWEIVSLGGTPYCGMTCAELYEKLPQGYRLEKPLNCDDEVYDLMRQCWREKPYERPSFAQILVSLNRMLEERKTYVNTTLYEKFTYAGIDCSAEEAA
# Procedure, shortened: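 Substrate and product were separated by mobility shift and detected by fluorescence after a 1-hour reaction with recombinant Tie2. Chemicals passing a 25 uM single-point screen were titrated to a maximum of 50 uM. Results were normalized to DMSO baseline.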
# [7] = molecular target: human Sirtuin 2 (SIRT2), SIRT2 (gene 22933) (UniProt Q8IXJ6); assay: NVS_ENZ_hSIRT2: NovaScreen (NVS) Enzymatic Assay for human Sirtuin 2 (SIRT2) (AID 2283217)
# Procedure, shortened: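 Single-point duplicate screen at 25 uM, then concentration-response (max 50 uM) for chemicals passing threshold. Enzyme activity of recombinant human SIRT2 measured after 1 hr by fluorescence with mobility-shift separation of product; DMSO baseline.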
# [8] = molecular target: human Sirtuin 3 (SIRT3), SIRT3 (gene 23410) (UniProt Q9NTG7); assay: NVS_ENZ_hSIRT3: NovaScreen (NVS) Enzymatic Assay for human Sirtuin 3 (SIRT3) (AID 2283222)
# Procedure, shortened: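 Cell-free enzyme assay with recombinant protein and fluorescent substrate, product separated by electrophoretic mobility shift; read 1 hour after dosing. Screened in duplicate at 25 uM, then singleton concentration-response up to 50 uM; loss of signal versus DMSO.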
# [9] = molecular target: human Vascular Endothelial Growth Factor Receptor 1 (VEGFR1), FLT1 (gene 2321) (UniProt P17948); assay: NVS_ENZ_hVEGFR1: NovaScreen (NVS) Enzymatic Assay for human Vascular Endothelial Growth Factor Receptor 1 (VEGFR1) (AID 2283226)
# Procedure, shortened: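 Kinase activity of recombinant human VEGFR1 was read by fluorescence after electrophoretic separation of product from substrate, 1 h post-dosing; initial duplicate single-point testing at 25 uM, followed by concentration-series follow-up, with DMSO as baseline.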
# [10] = molecular target: human Tropomyosin Receptor Kinase A (TRKA), NTRK1 (gene 4914) (UniProt P04629); assay: NVS_ENZ_hTrkA: NovaScreen (NVS) Enzymatic Assay for human Tropomyosin Receptor Kinase A (TRKA) (AID 2283224)
# Procedure, shortened: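 Compounds were screened at 25 uM in duplicate, then concentration series to a 50 uM top for those meeting threshold (e.g. 30% inhibition). Enzyme was recombinant human TrkA, incubated 1 h. Product formation was quantified by fluorescence after mobility-shift separation.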
compound,measurement,setting,value
O=P(Oc1ccccc1)(Oc1ccccc1)Oc1ccccc1,outcome,[1],inactive
Cc1ccc([N+](=O)[O-])cc1C,outcome,[1],inactive
same,outcome,[2],inactive
CC(Cl)(Cl)C(=O)O,outcome,[2],inactive
Nc1ccc2ccccc2c1,AC50,[3],12.3 µM (active)
same,AC50,[4],13.7 µM (active)
CCCCN(CCCC)SN(C)C(=O)Oc1cccc2c1OC(C)(C)C2,AC50,[3],7.97 µM (active)
CC(C)(C)OOC(C)(C)C,outcome,[5],inactive
same,outcome,[6],inactive
CSC(C)(C)C=NO,outcome,[7],inactive
same,outcome,[2],inactive
same,outcome,[8],inactive
same,outcome,[6],inactive
CCOc1ccc(C(C)(C)COCc2cccc(Oc3ccccc3)c2)cc1,outcome,[1],inactive
same,outcome,[2],inactive
Cc1ccc(O)cc1C,outcome,[3],inactive
CC(C)(C)c1ccc(O)cc1,outcome,[9],inactive
Cc1ccc(N)cc1N,AC50,[3],32.2 µM (active)
same,outcome,[4],inactive
CC1(C)CN=C(NN=C(/C=C/c2ccc(C(F)(F)F)cc2)/C=C/c2ccc(C(F)(F)F)cc2)NC1,outcome,[6],inactive
O=[N+]([O-])c1ccccc1,outcome,[10],inactive
ClC1=C(Cl)C2(Cl)C3C(Cl)C(Cl)CC3C1(Cl)C2(Cl)Cl (stereo not drawn),outcome,[10],inactive
O=P1(N(CCCl)CCCl)NCCCO1 (stereo not drawn),outcome,[3],inactive
same,outcome,[2],inactive
same,outcome,[6],inactive
O=c1ssc(Cl)c1Cl,outcome,[6],inactive
Cc1cccc(N)c1,outcome,[4],inactive
Cc1ccc2c(c1N)C(=O)c1ccccc1C2=O,AC50,[9],25 µM (active)
